HT1080 IDH1KD tx – qHTS for induction of synthetic lethality in tumor cells producing 2HG: qHTS for the HT-1080-IDH1KD cell line; Potency, µM (doses to about 46.1 µM), hits mostly cytotoxic; HT-1080 IDH1 knockdown viability, ATP luminescence, 48 h; 360,000 tested, 2% active
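CellTiter-Glo luminescence after 48 h compound exposure at 37 degrees C of IDH1-knockdown HT-1080 cells in 5% FBS RPMI. %Activity scaled between DMSO wells and cell-free media wells, with curves fitted and assigned curve classes.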
HT1080NT lethal – qHTS for induction of synthetic lethality in tumor cells producing 2HG: qHTS for the HT-1080-NT fibrosarcoma cell line. HT-1080-NT fibrosarcoma viability, CellTiter-Glo ATP luminescence, 48 h. 360,000 tested, 1.6% active. Potency, µM (doses to about 46.1 µM), most hits filed as cytotoxic;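 note: NT is the 2HG producing partner of a matched IDH1 knockdown line; nearly all actives have a fitted effect of over 55% in size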
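Luminescent CellTiter-Glo readout after 48 hours of compound exposure at 37 degrees C defined viability of HT-1080-NT cells. Activity was normalized to DMSO wells and cell-free media wells; concentration-response curves were fitted and assigned curve classes.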
DT40 TDP1 CPT – qHTS for Inhibitors of human tyrosyl-DNA phosphodiesterase 1 (TDP1): qHTS in cells in presence of CPT. chicken DT40 Tdp1-/-;hTDP1 cells + 20 nM CPT, ATP luminescence, 48 h. Potency, µM (top dose mostly 46.2 µM), most hits filed as inhibitors. 420,000 tested, 12% active. AID 686979, 2013; note: nearly all actives have a fitted effect of over 55% in size
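Chicken DT40 Tdp1-/- cells complemented with human TDP1, 400 cells/well, exposed to compounds plus 20 nM camptothecin for at least 48 h at 37 C; viability read as ATP content by CellTiter-Glo luminescence.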
IL-1B inflam inh – qHTS for Inhibitors of Inflammasome Signaling: IL-1-beta AlphaLISA Primary Screen. THP-1 LPS/ATP IL-1B secretion, AlphaLISA, 16 h; stronger effect = lower value. activity change, % at 57.5 µM. 360,000 tested, 4.7% active; in the data active = activity change below about -50%; inconclusive = mostly about -30% to -49%
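THP-1 cells pretreated 1 hr with compounds (up to 57.5 uM final), then stimulated with LPS (250 ng/mL final) plus ATP (1.25 mM final); secreted IL-1B measured by AlphaLISA after 16 hr, decreased signal indicating inhibition.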
TDP1 cell noCPT – qHTS for Inhibitors of human tyrosyl-DNA phosphodiesterase 1 (TDP1): qHTS in cells in absence of CPT; DT40 Tdp1-/- hTDP1 cells, no CPT, ATP luminescence, 48 h; Potency, µM (titrated, usually from 46.2 µM), usual class: inhibitors; 420,000 tested, 15% active; note: nearly all actives have a fitted effect of over 55% in size
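Chicken DT40 Tdp1-/- cells stably complemented with human TDP1 were seeded at 400 cells/well with DMSO in place of 20 nM camptothecin. After compound pinning, cells grew at least 48 hr at 37 °C; viability read by CellTiter-Glo luminescence.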
A number is an active result; 0 = inactive; ? = inconclusive; - = no result shown; [ ] = dose if it differs, or a comment. An excerpt weighted towards active compounds, which were near 19% of everything screened. Unless noted, calls come from the whole dose curve; as a rule, active = well fitted curve in the direction sought with a large enough effect; inconclusive = small, poorly fitted or top-dose-only effect, or another doubt; inactive = no such curve, though single readings can be large; an effect the other way counts as inactive or inconclusive.

SMILES	HT1080 IDH1KD tx	HT1080NT lethal	DT40 TDP1 CPT	IL-1B inflam inh	TDP1 cell noCPT
COc1ccc(NC(=O)COc2ccc(/C=C/c3cc[n+](C)cc3)cc2OC)cc1	0	0	?	-54	23µM
Cc1cnc(NC(=O)Nc2ccc(OCc3ccccc3)cc2)c(Br)c1	0	0	?	0	16µM
CN(CCCCCCCCCCN(C)C(=O)Oc1cccc([N+](C)(C)C)c1)C(=O)Oc1cccc([N+](C)(C)C)c1	0	0	2.3µM	0	0.82µM
COc1ccc(OC)c(C(=O)COC(=O)c2[nH]c(C)c(C(C)=O)c2C)c1	0	0	?	0	?
O=C(c1ccccc1)C(I)(I)N1CCOCC1	-	-	0	-	?
CC(C)C(=O)NNc1ccccc1	0	?	0	0	0
O=C(C[n+]1cccc(C(=O)Nc2ccccc2)c1)c1ccccc1	0	0	?	0	18.4µM
Cc1nnc(C)n1/N=C/c1c(O)ccc2ccccc12	0	0	0	0	0
CCc1ccc2[nH]c(=O)c(CN(Cc3ccc(OC)cc3)Cc3nnnn3CCOC)cc2c1	0	0	18.4µM	?	?
Cc1ccc(-n2ncc(C(=O)Nc3cc(Cl)ccc3C)c2C2CCNCC2)cc1C	0	0	16µM	0	23µM
CN1CCN(c2nc(N3CCN(c4ccccc4)CC3)ncc2F)CC1	0	0	?	-71	?
Cc1ccc(F)c(S(=O)(=O)NC(=O)C2(C)CCN2C(=O)CC(c2ccccc2)c2ccccc2)c1 (centres undefined)	0	0	?	0	20.6µM
CC(C)(C)Nc1nc(Cl)nc(Nc2ccccc2)n1	0	0	?	-65	?
Clc1ccc(NCc2nc3ccccc3n2CCOc2ccccc2)cc1	-	-	13µM	-	20.6µM
CN1CCN(C(=O)c2cc(Br)cn2C)CC1	0	0	0	0	0
CC(C)NC(=O)c1cc2cc(Br)ccc2oc1=O	0	0	?	0	23.1µM
COc1ccccc1C(=O)NCCC(=O)N(C)CC(=O)Nc1c(Cl)cccc1Cl	0	0	0	0	0
Cc1ccc(Cl)cc1NC(=O)[C@@H]1CCC(=O)N1C1OC(=O)c2ccccc21 (some centres undefined)	0	0	0	0	0
Cc1cc(C)n(Cc2ccc(C(=O)Nc3ccc(Br)cc3C)o2)n1	0	0	0	-59.8	?
COC(=O)C(Cc1c[nH]c2ccccc12)NC(=O)c1cncc(Br)c1 (centres undefined)	0	0	0	0	0
N/N=C(\Cc1cscn1)c1ccc(O)cc1O	0	0	0	0	?
Cc1ccccc1NC(=O)c1cc2sccc2n1Cc1ccc(F)cc1	-	-	?	-	26µM
S=C(NCc1ccco1)Nc1ccc(Br)cc1Cl	0	0	0	-83	0
O=C(c1ccc(Cl)c(S(=O)(=O)N2CCOCC2)c1)N1CCN(c2ccccn2)CC1	0	0	0	0	?
CS(=O)(=O)Nc1ccc(N2CCN(c3ccc(C(F)(F)F)cn3)CC2)nc1	?	0	?	0	?
SMILES	HT1080 IDH1KD tx	HT1080NT lethal	DT40 TDP1 CPT	IL-1B inflam inh	TDP1 cell noCPT
COc1ccc(CNC(=O)C2CC(C)=C(C)CC2C(=O)O)cc1OC (centres undefined)	0	0	1.3µM	0	1.3µM
O=C(c1ccc(S(=O)(=O)N2CCCCCC2)cc1)N1CCCC(C(F)(F)F)C1 (centres undefined)	0	0	?	0	?
Cc1ccc(CC#N)c(-c2c(CC#N)ccc(C)c2C)c1C	0	0	?	0	23µM
COC(=O)c1c(SC)nc2ccccc2c1OCc1ccccc1C	-	-	?	-	13µM
Cc1ccc(NC(=O)Cn2ccc(=O)[nH]c2=O)cc1	0	0	0	0	0
CC(NC(=O)c1sc2ncccc2c1-n1cccc1)c1ccccc1 (centres undefined)	-	-	?	-	23µM
CCOc1ccc(N(C)S(=O)(=O)c2ccc(C)c(C(=O)Nc3nnc(C4CC4)s3)c2)cc1	0	0	0	0	4.6µM
CN(C)CCCNC(=O)c1ccccn1	0	0	0	0	0
Cn1nnnc1SCC(=O)Nc1ncc(C(F)(F)F)cc1Cl	0	0	0	0	0
C[C@@H]1ON(C)[C@H]2C[C@H]3c4[nH]c5ccc(-c6ccc7c(c6)OCO7)cc5c4CCN3C[C@@H]12	0	?	?	0	21µM
Cc1cccc(N2CCN(C(=O)C3CCN(S(=O)(=O)c4cccnc4)CC3)CC2)c1C	0	0	18µM	0	16µM
CCN(C(=O)CSc1nc2n[nH]c(C)c2c(=N)n1-c1cccc(OC)c1)c1cccc(C)c1	-	-	23.1µM	-	?
CN(C)c1nc(N)c2ncc(=S)[nH]c2n1	0	0	0	-65	0
Cc1ccc(-c2noc(CCC(=O)NCCN3CCN(Cc4ccccc4)CC3)n2)cc1	0	0	?	0	18µM
CCOCCCN(C(=O)Cn1nnc(-c2ccc(C)o2)n1)C(C(=O)NC1CCCC1)c1ccco1 (centres undefined)	0	0	0	0	0
Cc1cccc(N2CCN(C(=O)C3CCN(S(=O)(=O)Cc4ccccc4)CC3)CC2)c1C	-	-	7.3µM	-	9.2µM
Cc1ccc(-n2nnnc2SCC(=O)N(CC(C)C)c2c(N)n(CC(C)C)c(=O)[nH]c2=O)cc1	0	0	0	-51.7	0
CCOC(=O)C1CCCN(C(=O)Cn2nc(C)c3c(C)n(-c4ccccc4)nc3c2=O)C1 (centres undefined)	0	0	0	0	0
Cc1ccccc1NC(=O)c1ccc(F)c(S(=O)(=O)N2CCCCC2)c1	0	0	0	0	0
CCc1nc(SCC(=O)Nc2ccccc2OC)c2c(C)c(C)sc2n1	0	0	?	?	21µM
CC(C)=CC(=O)Nc1ccccc1C(N)=O	0	0	0	0	0
CC(=O)c1nn(-c2cccc(Br)c2)cc1C(=O)c1ccccc1	?	?	0	0	0
CC(=O)Nc1ccc(S(=O)(=O)NC2CCCCCC2)cc1	0	0	?	0	?
O=C(CCn1cnc2ccccc21)N=Nc1c(O)[nH]c2ccccc12	0	0	?	0	0

Source: PubChem BioAssay (National Center for Advancing Translational Sciences (NCATS))
